# According to PubChem BioAssay (NCATS):
# Several values for one entry are separate records, joined by “and”; a condition that tells them apart may be missing. Equal values may be shown once. Results filed as inconclusive are left out. Entries that show only a call come without a potency. Activity calls are given as the source filed them. Unless noted, calls follow the shape of the dose curve; as a rule, active = well fitted curve in the direction sought with a large enough effect; inconclusive = small, poorly fitted or top-dose-only effect, or another doubt; inactive = no such curve, though single readings can be large; an effect the other way counts as inactive or inconclusive.
# Tests used:
# [1] = biological target: Arylsulfatase A (Homo sapiens) (UniProt P15289); assay: qHTS screen for enhancers of Arylsulfatase A (ASA1): LOPAC Validation Assay (AID 720538)
# Summary of the method: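 Read-out: fluorescence at Ex=525/Em=598 nm after 1N NaOH final stop. Patient fibroblasts carrying ASA-I179S had 48h compound exposure, then 14h room-temperature pNCS hydrolysis (0.5mM final) in lysis buffer. Signal increase = enhanced activity.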
# [2] = qHTS for compounds that reverse cellular toxicity of Amyloid beta (A-beta) peptide in yeast: LOPAC Validation Assay (AID 720559)
# Summary of the method: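 OD600 growth readout after 48 hr at 30 C; A-beta-toxic yeast plus pinned compounds in medium. Normalization: DMSO = negative, equimolar FeCl3 + clioquinol = positive.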
# [3] = qHTS for Activators of Parkin Expression: LOPAC Validation Assay (NLuc Reporter) (AID 720572)
# Summary of the method: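 NLuc signal, read 10 min after reagent and following a prior FLuc read, is normalized to DMSO (0) and positive controls (100%). Cells: neuronal Parkin-promoter coincidence reporter line; compounds tested 7-point, 24 h, 37 C, 5% CO2.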
# [4] = qHTS for Activators of Parkin Expression: LOPAC Validation Assay (FLuc Reporter) (AID 720573; also: potency is read from the fitted curve at half-maximal effect)
# Summary of the method: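 FLuc luminescence read-out from a neuronal line expressing a Parkin-promoter-driven coincidence reporter. Cells treated 24 h at 37 C, 5% CO2 with compounds at 7 concentrations; signal increase normalized to DMSO and positive control.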
# [5] = biological target: T1, Hexokinase-4 (Homo sapiens) + Glucokinase regulatory protein (Homo sapiens) (UniProt P35557+Q14397); assay: qHTS assay for inhibitors of recombinant human GCK-GKRP interaction: Diaphorase-coupled assay (AID 743205)
# Summary of the method: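 Resorufin fluorescence (525/590 nm), read each minute over 30 min, reports GCK activity coupled via G6PDH and diaphorase. Reaction: 10 nM GST-GCK, 10 nM FLAG-GKRP, 5 mM glucose, 0.4 mM ATP, 0.15 mM NADP+, 0.1 mM resazurin.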
# [6] = biological target: T1, Hexokinase-4 (Homo sapiens) + Glucokinase regulatory protein (Homo sapiens); assay: qHTS assay for inhibitors of recombinant human GCK-GKRP interaction: ADP-Glo assay (AID 743206)
# Summary of the method: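 Pin-transferred compounds meet a 15 nM GST-GCK/15 nM FLAG-GKRP/2 uM S6P mix (dispense concentrations). ATP is then added to 0.4 mM final with 5 mM glucose, and the reaction runs 60 min at room temperature. ADP is quantified luminescently.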
# [7] = biological target: T1, Hexokinase-4 (Homo sapiens) + Glucokinase regulatory protein (Homo sapiens); assay: qHTS assay for inhibitors of recombinant human GCK-GKRP interaction: HTRF assay (AID 743207)
# Summary of the method: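 HTRF read-out (ex 320 nm; 615/665 nm emission) after 60 min RT equilibration of 5 nM GST-GCK, 5 nM FLAG-GKRP, 2 uM S6P, compound and anti-FLAG/anti-GST detection antibodies; signal normalized between DMSO wells with and without GCK.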
# [8] = qHTS Assay for Identifying Gametocytocidal Compounds (AID 743244); also: potency is read from the fitted curve at half-maximal effect;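 as to max response: actives lower the fluorescent signal which means gametocytes are killed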; conditions: P. falciparum 3D7 stage III-V gametocytes, alamarBlue, 72 h; max response: stronger effect = lower value
# Summary of the method: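 In this qHTS viability screen, late-stage 3D7 gametocytes are incubated with compound for 72 h, then with alamarBlue for 24 h; reduced resorufin fluorescence marks killing.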
# [9] = qHTS profiling of the MIPE4 collection as inhibitors of Plasmodium falciparum (3D7) proliferation (AID 743344; call rule not given here); conditions: P. falciparum 3D7 in erythrocytes, SYBR Green DNA fluorescence, 72 h; at 28.5 µM (top of the series) unless noted
# Summary of the method: (§1)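 Parasite DNA was quantified by SYBR Green I fluorescence (ex 485, em 535 nm) after overnight lysis in saponin/Triton buffer at room temperature. Cultures at 0.3% parasitemia and 2.5% hematocrit were first exposed to compound for 72 h at 37 C; signals were normalised to artemisinin (0.29 uM) and vehicle wells.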
# [10] = qHTS profiling of the MIPE4 collection as inhibitors of Plasmodium falciparum (DD2) proliferation (AID 743345; call rule not given here); conditions: P. falciparum Dd2 in erythrocytes, SYBR Green DNA, 72 h; at 28.5 µM (top of the series) unless noted
# Summary of the method: as §1
# [11] = qHTS profiling of the MIPE4 collection as inhibitors of Plasmodium falciparum (DD2) proliferation (Rep 2) (AID 743346; call rule not given here); conditions: P. falciparum Dd2 in erythrocytes, SYBR Green DNA, 72 h; at 28.5 µM (top of the series) unless noted
# Summary of the method: as §1
# [12] = qHTS assay for small molecule agonists of the antioxidant response element (ARE) signaling pathway measured by Nrf2-dependant transcriptional activity (AID 720636; active = well fitted curve in the direction sought with a large enough effect in the repeat runs; an effect the other way counts as inactive or inconclusive;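 also: HepG2 cells with an ARE-driven luciferase reporter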)
# Summary of the method: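 Reporter gene assay, HepG2 ARE-luc: 16 hr compound, 37 C, 5% CO2; read-out luciferase luminescence.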
# [13] = qHTS assay for small molecule agonists of the antioxidant response element (ARE) signaling pathway measured by Nrf2-dependant transcriptional activity - cell viability counter screen (AID 720653; active = well fitted curve in the direction sought with a large enough effect in the repeat runs; an effect the other way counts as inactive or inconclusive); conditions: ARE-bla HepG2 viability, CellTiter-Glo ATP luminescence, 16 h; max response: stronger effect = lower value
# Summary of the method: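 ARE-bla HepG2 cells treated with compounds for 16 h at 37C; this counter screen measures viability as intracellular ATP by CellTiter-Glo luminescence after 30 min at room temperature.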
# [14] = qHTS assay for cell viability of the p53RE-bla HCT-116 cell line (AID 743292); also: nearly all actives have a fitted effect of over 55% in size
# Summary of the method: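 Readout: CellTiter-Glo luminescence after 30 min RT. Treatment: compounds in DMSO, 16 h, 37 C. Cells: CellSensor p53RE-bla HCT-116, 4,000/well, preincubated 5 h.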
# [15] = biological target: Nuclear receptor ROR-gamma (Homo sapiens) (UniProt P51449); assay: qHTS assay for small molecule antagonists of the retinoid-related orphan receptor gamma (ROR-gamma) signaling pathway (AID 651802); also: nearly all actives have a fitted effect of over 60% in size; also: potency is read from the fitted curve at half-maximal effect
# Summary of the method: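 Luciferase read-out: ONE-Glo luminescence after 30 min at room temperature, following 16hr doxycycline induction at 37C, 5% CO2 of CHO cells with TET-inducible ROR and RORE-LUC reporter; decreased luminescence = reduced reporter activity.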
# [16] = qHTS assay for small molecule antagonists of the retinoid-related orphan receptor gamma (ROR-gamma) signaling pathway - cell viability counter screen (AID 720652; active = well fitted curve in the direction sought with a large enough effect in the repeat runs; an effect the other way counts as inactive or inconclusive;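 also: compound exposure lasted 16 hr before ATP read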; also: potency is read from the fitted curve at half-maximal effect)
# Summary of the method: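 CHO RORE-LUC/TET-ROR line, 1,000 cells/well, 37 C 5% CO2 5 hr; cpd or DMSO + doxycycline induction, 16 hr. CellTiter-Glo, 30 min RT, luminescence = ATP content.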
# Arylsulfatase A (Homo sapiens), sequence (P15289 whole entry, looked up): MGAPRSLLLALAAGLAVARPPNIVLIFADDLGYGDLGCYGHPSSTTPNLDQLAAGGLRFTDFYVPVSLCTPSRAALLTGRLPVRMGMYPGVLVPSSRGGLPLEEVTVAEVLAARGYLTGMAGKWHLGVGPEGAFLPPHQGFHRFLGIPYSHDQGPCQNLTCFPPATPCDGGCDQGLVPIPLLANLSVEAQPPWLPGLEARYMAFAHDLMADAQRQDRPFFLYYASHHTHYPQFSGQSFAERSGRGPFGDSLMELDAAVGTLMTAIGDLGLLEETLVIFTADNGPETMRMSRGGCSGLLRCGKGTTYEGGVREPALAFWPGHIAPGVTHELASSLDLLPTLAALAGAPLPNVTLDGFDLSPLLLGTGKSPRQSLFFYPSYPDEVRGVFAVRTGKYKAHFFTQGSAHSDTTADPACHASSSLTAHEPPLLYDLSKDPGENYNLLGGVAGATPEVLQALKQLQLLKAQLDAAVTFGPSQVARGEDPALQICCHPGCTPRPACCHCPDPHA
# T1 sequence (P35557 whole entry, looked up): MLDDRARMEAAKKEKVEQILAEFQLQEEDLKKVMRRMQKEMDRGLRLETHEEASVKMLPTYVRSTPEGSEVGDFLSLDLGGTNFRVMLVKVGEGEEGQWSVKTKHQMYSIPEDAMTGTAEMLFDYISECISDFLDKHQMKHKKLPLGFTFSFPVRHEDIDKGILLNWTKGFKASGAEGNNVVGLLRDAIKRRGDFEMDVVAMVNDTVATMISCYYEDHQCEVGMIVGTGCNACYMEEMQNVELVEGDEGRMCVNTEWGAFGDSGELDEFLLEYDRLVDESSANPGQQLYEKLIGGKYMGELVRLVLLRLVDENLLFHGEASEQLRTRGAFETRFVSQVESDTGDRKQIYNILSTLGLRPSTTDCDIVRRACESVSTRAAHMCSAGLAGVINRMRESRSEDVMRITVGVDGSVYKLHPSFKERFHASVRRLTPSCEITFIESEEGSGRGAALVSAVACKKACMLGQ
# T1 sequence (Q14397 whole entry, looked up): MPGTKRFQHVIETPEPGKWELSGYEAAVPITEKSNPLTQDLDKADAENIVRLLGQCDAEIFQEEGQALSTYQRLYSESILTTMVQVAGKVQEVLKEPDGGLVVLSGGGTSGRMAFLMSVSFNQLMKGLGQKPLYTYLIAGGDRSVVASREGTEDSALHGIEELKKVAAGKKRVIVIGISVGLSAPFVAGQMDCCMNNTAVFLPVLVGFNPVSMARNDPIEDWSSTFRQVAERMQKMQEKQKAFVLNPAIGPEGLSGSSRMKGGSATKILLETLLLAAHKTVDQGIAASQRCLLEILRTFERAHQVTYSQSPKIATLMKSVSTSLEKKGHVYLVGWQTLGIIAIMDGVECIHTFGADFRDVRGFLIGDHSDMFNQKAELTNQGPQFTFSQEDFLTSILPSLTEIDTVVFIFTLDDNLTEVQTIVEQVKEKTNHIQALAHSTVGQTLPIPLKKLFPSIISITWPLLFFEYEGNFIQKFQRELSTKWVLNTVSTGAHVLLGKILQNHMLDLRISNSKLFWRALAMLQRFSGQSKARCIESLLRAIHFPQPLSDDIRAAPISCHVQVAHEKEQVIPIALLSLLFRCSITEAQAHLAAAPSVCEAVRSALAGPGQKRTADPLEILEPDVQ
# Nuclear receptor ROR-gamma (Homo sapiens), sequence (P51449 whole entry, looked up): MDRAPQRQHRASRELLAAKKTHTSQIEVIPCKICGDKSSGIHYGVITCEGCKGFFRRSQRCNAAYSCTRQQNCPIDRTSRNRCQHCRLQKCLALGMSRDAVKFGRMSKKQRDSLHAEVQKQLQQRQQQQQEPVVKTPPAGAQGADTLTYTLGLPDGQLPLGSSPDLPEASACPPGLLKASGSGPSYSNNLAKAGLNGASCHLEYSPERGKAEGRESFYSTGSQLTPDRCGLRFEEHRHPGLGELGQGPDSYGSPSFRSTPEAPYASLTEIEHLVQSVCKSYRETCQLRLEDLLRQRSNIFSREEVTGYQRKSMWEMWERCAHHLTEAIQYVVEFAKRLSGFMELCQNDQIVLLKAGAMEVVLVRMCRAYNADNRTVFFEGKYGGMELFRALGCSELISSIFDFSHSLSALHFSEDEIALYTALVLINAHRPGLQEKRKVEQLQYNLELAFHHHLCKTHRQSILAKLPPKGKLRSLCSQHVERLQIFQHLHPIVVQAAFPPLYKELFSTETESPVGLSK
SMILES,Potency [1],outcome [2],outcome [3],Potency [4],Potency [5],Potency [6],Potency [7],max response [8],"parasite growth, % of DMSO control [9]","parasite growth remaining, % of DMSO control (lower = more inhibition) [10]","parasite growth, % of control (lower = inhibition) [11]",outcome [12],max response [13],Potency [14],Potency [15],Potency [16],Potency [8]
CCN1CCCC1CNC(=O)c1cc(S(=O)(=O)CC)c(N)cc1OC (configuration not stated),inactive,inactive,inactive,inactive,inactive,inactive,inactive,-5.68% (inactive) and 24.9% (inactive),93.7%,99.9%,50.9%,–,–,–,–,–,–
O=C(CCCN1CCC(O)(c2ccc(Cl)cc2)CC1)c1ccc(F)cc1,inactive,inactive,inactive,inactive,–,–,–,–,–,–,–,inactive,-9.04% (inactive),inactive,–,–,–
NCCS(=O)(=O)O,inactive,–,inactive,inactive,inactive,inactive,inactive,-8.78% (inactive) and 22.4% (inactive),102%,102%,90.9%,inactive,5.47% (inactive),inactive,inactive,inactive,–
Fc1ccc([C@@H]2CCNC[C@H]2COc2ccc3c(c2)OCO3)cc1,inactive,inactive,inactive,inactive,inactive,inactive,inactive,–,35.7%,39.5%,34.6%,–,–,–,–,–,12.6 µM (active) and 1.12 µM (active)
Cc1cn([C@H]2C=C[C@@H](CO)O2)c(=O)[nH]c1=O,inactive,inactive,inactive,inactive,inactive,inactive,inactive,12.3% (inactive) and 14% (inactive),325% [at 57.5 µM],112% [at 57.5 µM],140% [at 57.5 µM],inactive,6.12% (inactive) and 3.59% (inactive) and -11.2% (inactive),inactive,inactive,inactive,–
O=C(c1ccc(OCCN2CCCCC2)cc1)c1c(-c2ccc(O)cc2)sc2cc(O)ccc12,inactive,inactive,inactive,inactive,inactive,inactive,inactive,–,7.18%,32.9%,20.8%,inactive,–,–,–,–,–
O=c1[nH]cc(F)c(=O)[nH]1,–,–,inactive,inactive,inactive,inactive,inactive,14.8% (inactive) and 3.27% (inactive),–,18.8%,–,inactive,-3.42% (inactive),inactive,inactive,inactive,–
Nc1ccn([C@H]2CC[C@@H](CO)O2)c(=O)n1,inactive,inactive,inactive,inactive,inactive,inactive,inactive,-9.19% (inactive) and 7.53% (inactive),–,115%,74.1%,inactive,-1.33% (inactive) and -0.56% (inactive),inactive,inactive,inactive,–
O=C1N(c2ccccc2)c2ccccc2C1(Cc1ccncc1)Cc1ccncc1,inactive,inactive,inactive,inactive,inactive,inactive,inactive,-4.76% (inactive) and 23.2% (inactive),105%,86.2%,120%,–,–,–,–,–,–
NS(=O)(=O)c1cc2c(cc1Cl)NCNS2(=O)=O,inactive,–,inactive,inactive,inactive,inactive,inactive,6.34% (inactive) and 16.2% (inactive),53.2%,53.5%,39.6%,inactive,0.152% (inactive) and 15.5% (inactive),inactive,inactive,inactive,–
Cc1cn([C@H]2C[C@H](N=[N+]=[N-])[C@@H](CO)O2)c(=O)[nH]c1=O,inactive,inactive,inactive,inactive,inactive,inactive,inactive,21.9% (inactive) and 0.942% (inactive) and 16% (inactive),–,109%,117%,inactive,-2.6% (inactive),inactive,inactive,inactive,–
O=c1c(-c2ccc(O)cc2)coc2cc(O)cc(O)c12,inactive,–,–,8.2 µM (active),inactive,inactive,inactive,20.7% (inactive) and 7.37% (inactive),72.2%,88.4%,57.2%,–,0.177% (inactive) and -1.16% (inactive),inactive,inactive,–,–
CC(C)C(=O)Nc1ccc([N+](=O)[O-])c(C(F)(F)F)c1,inactive,inactive,inactive,inactive,inactive,inactive,inactive,-7.87% (inactive) and -5.86% (inactive),–,–,–,inactive,-4.94% (inactive) and -9.28% (inactive),inactive,–,inactive,–
Cn1c(=O)c2c(ncn2C)n(C)c1=O,inactive,inactive,inactive,inactive,inactive,inactive,inactive,-4.77% (inactive) and 11.8% (inactive),91.2%,96.6%,81.8%,inactive,6.29% (inactive) and 2.32% (inactive),inactive,inactive,inactive,–
Clc1ccc(C(c2ccccc2Cl)C(Cl)Cl)cc1 (configuration not stated),inactive,–,inactive,inactive,inactive,inactive,inactive,-1.64% (inactive) and 6.44% (inactive),–,51.1%,54.8%,inactive,-18.3% (inactive) and -6.45% (inactive),–,33.5 µM (active),59.6 µM (active),–
